Screening data (PubChem)
Sampled rows, rich in hits. Any-hit rate of the full collection: about 2.2%.
ANO1 activ = TMEM16A chloride channel activators or potentiators, primary screen, cell-based, HTS. Anoctamin-1 (Mus musculus), Q8BHY3. HEK293 TMEM16A/YFP-H148Q/I152L, iodide quench fluorescence; hits give low values. B-score at 10 µM. actives 0.3% (n = 340,000);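 active = fluorescence-ratio B-score plate-corrected deviation score at least 3 library SD below zero, with starting fluorescence score within 5 deviations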;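 also: channel opened by trigger with iodide after compound preincubation; score built on the fluorescence ratio of max minus min over baseline; more negative score means more quench and so TMEM16A activation or potentiation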
Target sequence (Q8BHY3 whole entry, looked up): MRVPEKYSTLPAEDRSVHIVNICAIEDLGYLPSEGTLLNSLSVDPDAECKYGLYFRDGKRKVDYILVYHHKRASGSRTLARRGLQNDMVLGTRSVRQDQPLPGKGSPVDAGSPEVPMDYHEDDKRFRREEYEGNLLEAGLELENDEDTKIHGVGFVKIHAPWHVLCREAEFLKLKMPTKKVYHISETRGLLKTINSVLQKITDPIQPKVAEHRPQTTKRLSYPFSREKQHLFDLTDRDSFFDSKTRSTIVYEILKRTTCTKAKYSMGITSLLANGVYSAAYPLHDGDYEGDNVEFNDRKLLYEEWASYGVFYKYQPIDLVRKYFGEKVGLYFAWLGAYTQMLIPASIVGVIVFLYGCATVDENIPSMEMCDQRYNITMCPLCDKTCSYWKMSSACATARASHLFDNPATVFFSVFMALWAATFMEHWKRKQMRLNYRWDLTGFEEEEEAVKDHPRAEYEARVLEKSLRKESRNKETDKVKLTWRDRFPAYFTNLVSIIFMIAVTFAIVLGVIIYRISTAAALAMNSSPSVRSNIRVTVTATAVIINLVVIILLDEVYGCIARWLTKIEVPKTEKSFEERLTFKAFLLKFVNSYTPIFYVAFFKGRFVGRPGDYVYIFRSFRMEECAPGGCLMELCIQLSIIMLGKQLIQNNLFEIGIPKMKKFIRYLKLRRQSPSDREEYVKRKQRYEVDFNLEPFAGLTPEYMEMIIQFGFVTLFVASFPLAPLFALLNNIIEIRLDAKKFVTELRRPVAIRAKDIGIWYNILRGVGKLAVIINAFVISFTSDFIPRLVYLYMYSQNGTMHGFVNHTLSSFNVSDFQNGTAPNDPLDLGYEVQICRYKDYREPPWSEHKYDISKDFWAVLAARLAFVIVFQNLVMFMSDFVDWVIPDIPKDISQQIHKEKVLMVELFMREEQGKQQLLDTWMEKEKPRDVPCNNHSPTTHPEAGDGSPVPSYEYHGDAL
NTR1 ag = agonists of human NTR1, primary screen, imaging, U2OS cells, beta-arrestin-GFP, high content | Neurotensin receptor type 1 (Homo sapiens), P30989 | NTR1-U2OS beta-arrestin-GFP spot imaging, agonist mode | activation, % at 20 µM | actives 0.17% (n = 330,000) | AID 493036, 2011;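 active = activation at or above 40% of the spot to cytoplasm intensity ratio, with at least 20 cells analyzed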
TMEM16A inh = TMEM16A chloride channel inhibitors, primary screen, cell-based, HTS; Anoctamin-1 (Mus musculus), Q8BHY3; HEK293 TMEM16A/YFP iodide influx fluorescence, ionomycin; normalized B-score (activity score, 25-100; higher = stronger inhibition) at 10 µM; actives 1.2% (n = 310,000);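 active = ratio plate-corrected score three or more library SD toward inhibition, starting fluorescence score within five deviations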;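 also: score derived from kinetic fluorescence span divided by baseline fluorescence per well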
CHO-K1 Ca PAM = nonselective calcium activators in parental CHO-K1 cells, primary screen, counter-screen for M1 PAM project, cell-based, Fluo-8 calcium fluorescence, full deck, 1536-well; ATP EC20; 0% at ATP EC20, 100% at ATP max; activation, % at 3 µM; actives 0.02% (n = 360,000);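 active = activation above the run cutoff, the mean activation of all test compounds plus 3 SD, cut at about 40% in these data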;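 also: peak over basal fluorescence ratio in a 140 s read after ATP addition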
CHO-K1 Ca ag = counter-screen for M1 agonists: effect in parental CHO-K1 cells | Fluo-8 calcium fluorescence; scaled to maximal ATP response, vehicle zero | activation, % at 3 µM | actives 0.48% (n = 360,000) | AID 602248, 2012; in the data active = activation above about 15%;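 also: untransfected CHO-K1 host cells lacking M1 receptor as counterscreen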
CHO-K1 Ca antag = nonselective inhibitor or artifact in parental CHO-K1 cells | ATP-induced calcium, Fluo-8 fluorescence | inhibition, % at 3 µM | actives 0.6% (n = 360,000);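 active = inhibition above a per-plate cutoff, the plate's mean sample inhibition plus 3 SD, cut at about 24% in these data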
TMEM16A reconf = TMEM16A chloride channel inhibitors, confirmation, cell-based, re-confirmation. inhibition, % at 10 µM. AID 652189, 2013. actives 39% (n = 2,300). shares compounds with TMEM16A inh. HEK293 TMEM16A/YFP-H148Q, iodide quench fluorescence; ionomycin added to raise cell calcium;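 active = mean duplicate percent inhibition, scaled so buffer wells are 0 and the reference blocker 100, over three buffer SD above buffer mean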
TMEM16A Ca cntr = calcium mobilization in TMEM16A/YFP HEK293 cells, confirmation, counter-screen for TMEM16A inhibitor project; shares compounds with TMEM16A inh; Fluo4 calcium mobilization; calcium response (% of ionomycin), % at 10 µM; actives 2% (n = 2,300);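 active = duplicate-averaged calcium signal over 20% of the ionomycin maximum, relative to buffer baseline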;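 also: each well's signal is peak minus trough fluorescence divided by its pre-addition baseline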
YFP-HEK293 quench = iodide YFP quench changes in parental YFP-HEK293, counter-screen for TMEM16A inhibitor project, cell-based; shares compounds with TMEM16A inh; ionomycin; YFP ratio F(max-min)/F0 at 10 µM; 2,300 tested, under 10 active; AID 652233, 2013;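 active = yellow fluorescent protein signal ratio exceeding the buffer control mean by over 5 SD of those controls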;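 also: ratio is mean of duplicate wells from kinetic YFP trace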
ClC-1 rat inh = ClC-1 chloride channel inhibition, selectivity assay for TMEM16A inhibitor project, cell-based, voltage-dependent ClC-1; shares compounds with TMEM16A inh; CHO ClC-1-YFP, iodide influx fluorescence quench; iodide control reads 0, buffer control 100; ratio percent, % at 10 µM; 2,300 tested, under 10 active; AID 652236, 2013;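 active = duplicate-mean ratio percent above the mean of iodide-only control wells, which defines zero, plus 5 of their SD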;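 also: higher percent means stronger block of ClC-1 iodide influx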
Hits are given with their value; 0 = inactive; - = no result given.

SMILES | ANO1 activ | NTR1 ag | TMEM16A inh | CHO-K1 Ca PAM | CHO-K1 Ca ag | CHO-K1 Ca antag | TMEM16A reconf | TMEM16A Ca cntr | YFP-HEK293 quench | ClC-1 rat inh
COc1ccc(CCCc2nnc(SCC(=O)Nc3cc(C)c(C)cc3Br)o2)cc1 | 0 | 0 | 0 | 0 | 0 | 0 | - | - | - | -
O=C(NCc1ccc(Cl)cc1)c1ccccc1Oc1ccccc1 | 0 | 0 | 100 | 0 | 0 | 0 | 0 | 0 | 0 | 0
Cc1ccc(NC(=O)C(C)NS(=O)(=O)c2ccc(F)cc2)cc1C (stereo not given) | 0 | 0 | 25 | 0 | 0 | 0 | 0 | 0 | 0 | 0
C[C@H]1CN([C@@H](C)CO)C(=O)c2cc(Br)cnc2O[C@H]1CN(C)C(=O)c1ccccn1 | - | - | - | 0 | 0 | 0 | - | - | - | -
CN(C)S(=O)(=O)c1ccc(N2CCCC2)c(C(=O)Nc2nc3c(ccc4ccccc43)s2)c1 | 0 | 0 | 0 | 0 | 0 | 0 | 0 | 0 | 0 | 0
CN(C1=NS(=O)(=O)N=C(N(C)c2ccccc2)O1)c1ccccc1 | - | - | - | 0 | 0 | 0 | - | - | - | -
CCc1ccc(C(C)NC(=O)Cn2cnc3c(=O)n(C)c(=O)n(C)c32)cc1 (stereo not given) | 0 | 0 | 25 | 0 | 0 | 0 | 0 | 0 | 0 | 0
CCCOc1ccc(-c2nc(SCc3ccccc3)[nH]c(=O)c2C#N)cc1OC | 0 | 0 | 100 | 0 | 0 | 0 | 29.5% | 0 | 0 | 0
O=C(c1cc2nc(-c3ccc(F)cc3)cc(C(F)(F)F)n2n1)N1CCCCC1c1cccnc1 (stereo not given) | 0 | 0 | 100 | 0 | 0 | 0 | 22.5% | 0 | 0 | 0
COc1ccccc1NC(=O)c1ccc(C(=O)c2ccccc2)o1 | 0 | 0 | 100 | 0 | 0 | 0 | 19.0% | 0 | 0 | 0
COCCCN(C(=O)CCOc1ccccc1C)c1c(N)n(Cc2ccccc2)c(=O)[nH]c1=O | 0 | 0 | 0 | 0 | 0 | 0 | - | - | - | -
O=C(Nc1nc(-c2nc3ccccc3s2)cs1)c1ccc(S(=O)(=O)N2CCOCC2)cc1 | 0 | 0 | 100 | 0 | 0 | 0 | 33% | 0 | 0 | 0
COc1cccc(CN(C)C(=O)CNC(=O)c2sc3ccccc3c2Cl)c1OC | 0 | 0 | 25 | 0 | 0 | 0 | 0 | 0 | 0 | 0
Cc1nc(C)c(-c2csc(Nc3ccc(F)cc3)n2)s1 | 0 | 0 | 25 | 0 | 0 | 0 | 21.0% | 0 | 0 | 0
O=C(NNC(=O)c1cccc2ccccc12)c1ccccc1O | 0 | 0 | 0 | 0 | 0 | 0 | - | - | - | -
CCN(C(=O)c1cccs1)c1nc(-c2ccc(OC)cc2)cs1 | 0 | 0 | 0 | 0 | 0 | 0 | - | - | - | -
O=C1CC(=O)N(C2CCCCC2)C(=O)N1c1ccccc1S(=O)(=O)Oc1ccccc1 | - | - | - | 0 | 0 | 0 | - | - | - | -
Cc1cc(C)cc(-n2c(C)cc(/C=N/NC(=O)CSc3ncccn3)c2C)c1 | 0 | 0 | 25 | 0 | 0 | 0 | 0 | 0 | 0 | 0
NC(=O)[C@@H]1[C@@H]2C(=O)N(c3ccc(F)cc3)C(=O)[C@@H]2[C@H]2C=Cc3ccccc3N21 | 0 | 0 | 0 | 0 | 0 | 0 | 20% | 0 | 0 | 0
CCCCN1C(=O)C(CC(=O)NCCCN(C)C)CC(C(=O)N2CCCCCC2)=C1C (stereo not given) | - | - | - | 0 | 0 | 0 | - | - | - | -
CC(C)OC(=O)C1C2C=CC3(CN(Cc4cccs4)C(=O)C13)O2 (stereo not given) | 0 | 0 | 100 | 0 | 0 | 0 | 0 | 0 | 0 | 0
O=C(Nc1nc(-c2ccc(S(=O)(=O)N3CCCC3)cc2)cs1)c1cccs1 | 0 | 0 | 25 | 0 | 0 | 0 | 26% | 0 | 0 | 0
CC1=C(C(=O)N(C)C)CC(CC(=O)NCCc2ccccn2)C(=O)N1CCCN1CCCC1=O (stereo not given) | - | - | - | 0 | 0 | 0 | - | - | - | -
Cc1ccc(NC(=O)c2ccc(CN3CCc4ccccc4C3)cc2)cc1 | 0 | 0 | 25 | 0 | 0 | 0 | 0 | 0 | 0 | 0
O=C(c1ccc(S(=O)(=O)Nc2cccc(C(F)(F)F)c2)cc1)N1CCOCC1 | 0 | 0 | 0 | 0 | 0 | 0 | - | - | - | -
SMILES | ANO1 activ | NTR1 ag | TMEM16A inh | CHO-K1 Ca PAM | CHO-K1 Ca ag | CHO-K1 Ca antag | TMEM16A reconf | TMEM16A Ca cntr | YFP-HEK293 quench | ClC-1 rat inh
CC(C)Oc1cccc(-c2cc(C(=O)N3CCN(c4ncccn4)CC3)c3ccccc3n2)c1 | 0 | 0 | 0 | 0 | 0 | 0 | - | - | - | -
Cc1noc(C)c1S(=O)(=O)N(C)C[C@H]1OCc2cnnn2CCCC(=O)N([C@H](C)CO)C[C@H]1C | - | - | - | 0 | 0 | 0 | - | - | - | -
CCc1nnc(NC(=O)C2Cc3ccccc3CN2S(=O)(=O)c2c(C)c(C)cc(C)c2C)s1 (stereo not given) | 0 | 0 | 25 | 0 | 0 | 0 | 0 | 0 | 0 | 0
COc1ccc(COCC(O)CN2CCN(S(=O)(=O)c3c(F)cccc3F)CC2)cc1OC (stereo not given) | 0 | - | - | 0 | 0 | 0 | - | - | - | -
Cc1onc(-c2c(Cl)cccc2Cl)c1C(=O)Nc1ccc2c(c1)OCCO2 | 0 | 0 | 100 | 0 | 0 | 0 | 0 | 0 | 0 | 0
COc1cccc(-c2nc(NCc3cccnc3)c3ccccc3n2)c1O | 0 | 0 | 0 | 0 | 0 | 0 | - | - | - | -
CCOc1ccccc1OCCCOc1ccc([N+](=O)[O-])cc1Cl | 0 | 0 | 0 | 0 | 0 | 0 | - | - | - | -
CCC(C)(C)C(=O)Nc1ncc(S(=O)(=O)c2ccc([N+](=O)[O-])cc2)s1 | 0 | 0 | 25 | 0 | 0 | 0 | 28.5% | 0 | 0 | 0
O=C(CSc1ccc2nnc(-c3ccccc3)n2n1)NCc1ccco1 | 0 | 0 | 100 | 0 | 0 | 0 | 0 | 0 | 0 | 0
CC(C)C(Cl)=NOC(=O)Nc1ccc(S(N)(=O)=O)cc1 | 0 | - | - | 0 | 0 | 0 | - | - | - | -
O=C(NCc1cccnc1)c1cc(C2CCCCN2S(=O)(=O)c2cccs2)on1 (stereo not given) | - | - | - | 0 | 0 | 0 | - | - | - | -
Cc1cccc(CN2C(=O)N/C(=C/c3ccc(C)s3)C2=O)c1 | 0 | 0 | 0 | 0 | 0 | 0 | 0 | 0 | 0 | 0
